Screening results: PubChem, several laboratories
E coli growth-1: E. coli growth inhibition, primary screen, OD600. Escherichia coli growth, 23 h; stronger effect = lower value. OD600 absorbance (test concentration not listed). hit rate 0.21% among 330,000. AID 1053175, 2014;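 active means OD600 absorbance below the run mean of sample wells minus 3.6 SD, in any replicate, cut at about 0.56 in these data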
phage Ecoli inh: growth loss of phage-infected E. coli, primary screen, RecBCD inhibitor project, absorbance, with phage, HTS. inhibition, % at 11.9 µM. hit rate 0.26% among 360,000; in the data active means inhibition above about 11%
E coli growth-2: E. coli V3065 growth inhibition, primary screen, counter-screen for AddAB inhibitor project, absorbance, OD600. 18 h. inhibition, % at 11.9 µM. hit rate 0.27% among 330,000;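 active means inhibition above the campaign's mean inhibition across all tested compounds plus 3 SD, cut at about 9.9% in these data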;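 further: uninfected addAB+ strain grown without phage in ampicillin broth; 0% = DMSO wells and 100% = ciprofloxacin 0.95 µg/ml wells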
Tat transport: E. coli Tat export inhibitors, primary screen, MC4100, TorA-mCherry reporter, fluorescence, single point; hit rate 0.036% among 340,000; inhibition, % at 10 µM;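 active means mean replicate inhibition at least 50% and at least half of replicates individually reaching 50%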;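 further: exported cargo escapes ClpAP degradation while cytoplasmic cargo is degraded and loses fluorescence; 0% = median of neutral control wells and 100% = median of NaSCN control wells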
AddAB inh: growth inhibition of E. coli expressing H. pylori AddAB, primary screen, AddAB inhibitor project, absorbance; inhibition, % at 11.9 µM; hit rate 0.29% among 330,000; in the data active means inhibition above about 12%;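 further: 0% = vehicle wells of infected cells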
An asterisk follows results filed as active; · = no result shown. An excerpt weighted towards active compounds, which were near 0.5% of everything screened.

SMILES	E coli growth-1	phage Ecoli inh	E coli growth-2	Tat transport	AddAB inh
Cn1nnnc1SCC1=C(C(=O)O)N2C(=O)C(NC(=O)Cn3nc(C(F)F)cc3C3CC3)C2SC1 (stereo not drawn)	0.49*	9	2	-2	0
Cc1ccc2nc(Cl)c(C=NNC(=O)CN3CCOCC3)cc2c1	0.69	·	·	·	·
Cc1cc(C(=O)NN=Cc2ccc(Br)o2)n[nH]1	0.69	·	·	·	·
COC1C(OC(N)=O)C(O)C(Oc2ccc3c(O)c(NC(=O)c4ccc(O)c(CC=C(C)C)c4)c(=O)oc3c2C)OC1(C)C (stereo not drawn)	0.38*	·	·	·	·
NC(C(=O)NC1C(=O)N2C(C(=O)O)=C(Cl)CSC12)c1ccccc1 (stereo not drawn)	0.06*	·	·	·	·
O=[N+]([O-])/C=C/c1cc2ccccc2[nH]1	0.5*	3	-1	1	-1
Cc1ccc(S(=O)(=O)N=C(c2ccccc2)N2CCOCC2)cc1	0.7	·	·	·	·
O=[N+]([O-])c1cccc(-c2ccc(/C=N/NC(=S)Nc3ccccc3)o2)c1	·	1	10*	-4	9
CCN1/C(=C/C=C/c2oc3ccc4ccccc4c3[n+]2CC)Oc2ccc3ccccc3c21	0.69	·	11*	·	11
COc1cc(NS(=O)(=O)c2ccc(N)cc2)ncn1	·	·	16*	·	21*
CC(=O)NC(CC(=O)N(C)Cc1cccc(Cl)c1Cl)c1ccccc1 (stereo not drawn)	0.54*	2	3	-8	1
COc1cc(-c2oc3cc(O)cc(O)c3c(=O)c2OC2OC(COC3OC(C)C(O)C(O)C3O)C(O)C(O)C2O)ccc1O (stereo not drawn)	0.64	·	·	·	·
Cc1ccc(C(C)C)c(OCc2nn(CC(=O)c3ccc(Cl)cc3)c3[n+]2CCCCC3)c1	0.071*	4	3	44	3
O=C(Nc1cccc(Cl)c1)Nc1nccs1	0.54*	2	-1	-8	1
CCCCCCCCCCCCN1[C@@H](CC(=O)O)c2cc(C(F)(F)F)ccc2S1(=O)=O	·	5	0	52*	2
CC(C)c1ccc2c(c1)CCC1C(C)(CN)CCCC21C (stereo not drawn)	0.48*	9	-1	-8	4
CC1=NN(C(N)=S)C(=O)C1N=Nc1c(C)cc(C)cc1C (stereo not drawn)	0.7	2	8	-5	1
O=S(=O)(Nc1ncccn1)c1ccccc1	0.64	3	-1	-6	0
COc1ccc2nc(NC(=O)c3ccc([N+](=O)[O-])o3)sc2c1	0.48*	7	8	-13	11
O=C(CNS(=O)(=O)c1ccc(Br)s1)NCc1ccccc1	0.54*	0	0	-5	2
FC(F)(F)c1nnc(Nc2ccc(Cl)cc2)s1	0.52	7	5	-6	6
C[C@@H]1Cc2c(O)c(O)cc(O)c2C(=O)O1	0.77	·	-2	2	4
Cc1ccc(S(=O)(=O)Nc2nccs2)cc1[N+](=O)[O-]	0.66	3	1	-4	3
Cc1cc2ncn(N=Cc3ccc([N+](=O)[O-])o3)c2cc1C	0.57	·	·	·	·
NC(N)=NN=Cc1ccc(OCc2ccccc2Cl)cc1	0.044*	·	·	·	·
SMILES	E coli growth-1	phage Ecoli inh	E coli growth-2	Tat transport	AddAB inh
COc1ccc(C=NNC(=O)c2ccc(COc3ccccc3Cl)o2)cc1	0.68	·	·	·	·
COc1cccc(C(NC(C)=O)c2ccc3cccnc3c2O)c1 (stereo not drawn)	·	10	8	-6	10
CCn1cc(C(=O)O)c(=O)c2cnc(N3CCNCC3)nc21	·	·	103*	·	102*
NC(N)=NN=Cc1ccccc1Cl	0.7	·	·	·	·
C[n+]1c2n(c3ccccc31)N=C(c1ccc(-c3ccccc3)cc1)CS2	0.3*	6	2	17	6
Cc1ccc(Nc2nc(NCc3ccco3)c3ccccc3n2)cc1	0.41*	4	4	-64	0
Cc1cc(C(C#N)c2ccc(Cl)cc2)c(Cl)cc1NC(=O)c1cc(I)cc(I)c1O (stereo not drawn)	·	5	11*	-9	8
Cc1ccnc(NC(=O)c2ccccc2[N+](=O)[O-])c1	0.7	3	1	2	2
O=C1C2CCCN2C(c2ccc(F)c(F)c2)N1c1cccc(Cl)c1 (stereo not drawn)	0.72	0	1	-7	2
Cc1cccc(N2C(=O)CS/C2=N\NC(=O)c2ccc(Br)cc2)c1C	·	11	13*	-13	12
Cc1nc2ccccn2c1C(=O)NN=Cc1ccc([N+](=O)[O-])o1	0.52*	·	·	·	·
NC(CO)C(=O)NNCc1ccc(O)c(O)c1O (stereo not drawn)	·	7	13*	2	10
CCC(C)=NNc1ccc(S(=O)(=O)N2CCCC2)cc1[N+](=O)[O-]	0.66	·	·	·	·
COc1cc(NC(=O)CC(C)=NNC(=O)C(=O)NCCO)c(OC)cc1Cl	0.67	·	·	·	·
O=C(NCCSc1c[nH]c2ccccc12)c1c(F)cccc1F	0.65	0	1	2	-1
Nc1nc(Cl)nc2c1ncn2C1CCC(CO)O1 (stereo not drawn)	·	3	·	·	·
CCN(CC)c1ccc(C=NNC(=O)c2nnn(-c3nonc3N)c2-c2ccc(C)cc2)cc1	0.71	·	·	·	·
O=C(Cc1cccc2ccccc12)NN=Cc1ccc(OC(=O)/C=C/c2ccco2)cc1	0.72	·	·	·	·
CCCCCCn1cc(C(=O)OCC)c(=O)c2cc(F)c(F)cc21	0.7	2	1	5	3
CC(Oc1cccc(F)c1)c1ccnc2nc(N=CN(C)C)nn12 (stereo not drawn)	0.66	·	·	·	·
Cn1ccnc1SCC(=O)c1ccc(O)cc1	0.69	1	-1	4	0
Oc1ccc(N=Cc2ccc(O)c(O)c2)cc1	0.68	·	0	-6	1
COc1ccc(C(C)=NNC(=S)NCCc2ccccc2)cc1	0.72	·	·	·	·
Oc1c(CN2CCCCC2)cc(Br)c2cccnc12	0.17*	9	1	2	4
O=C(NNC(=S)NC(=O)c1cccnc1)c1ccc(Cl)cc1	0.53*	-2	-2	11	-6
CN1C(=O)C2C(C=Cc3ccccc3)N3C(=O)CN(CC4CC4)C(=O)[C@@]3(C)C2C1=O (stereo partly drawn)	0.7	·	·	·	·
O=C(Nc1ccccc1C(=O)NC1CC1)c1ccc([N+](=O)[O-])o1	0.53	16*	·	-2	·
S=C(NCc1ccc(Cl)cc1)Nc1ccncc1	0.52*	1	-1	8	-1
CC(C)=NN=C(c1ccc([N+](=O)[O-])cc1)C12CN3CN(CN(C3)C1)C2	0.71	·	·	·	·
